Assay results taken from PubChem BioAssay (NCI).
Compounds without any hit were thinned out: in the full panel of roughly 83,000, 20% have a hit.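 Values shown are percent growth following 48 h exposure of cells in 96-well plates to a single concentration of compound; below 10 was considered active.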 A number with no mark means an inactive call. Active and inactive are the calls of the source.

What follows are molecules tested on HL-60(TB) leukemia (assay: NCI-60 one-dose screen, 48 h (100 = growth as untreated, 0 = no growth, -100 = all killed)). Conditions: 10 µM unless noted.

Compound | growth
COc1c(N2CC3CCCNC3C2)c(F)cc2c(=O)c(C(=O)N/N=C/c3ccc(N(C)C)cc3)cn(C3CC3)c12 (stereo not drawn) | 78.5%
Brc1ccc2[nH]cc(-c3nn4cc(-c5nccs5)nc4s3)c2c1 | 59.1%
O=C(CSc1nc2ccccc2c(=O)n1-c1ccccc1)N/N=C/c1ccc(Oc2ccc(Cl)cc2)cc1 | 106%
CCOC(=O)C(=O)Nc1ccc2c(ccn2C(=O)c2cccc(F)c2)c1 | 99.2%
O=C1[C@H]2Cc3c([nH]c4ccccc34)[C@H](c3ccc(Br)cc3)N2C(=O)CN1C1CCN(CC2CCCCC2)CC1 | 56.9%
Cc1[nH]c(C(=O)Nc2ccc(C(N)=O)cc2N2CCOC(C)C2)c(Cl)c1Cl (stereo not drawn) | 98.1%
CNC(=O)c1cc(-c2ccc(NC(=S)Nc3cccc(C(F)(F)F)c3)cc2)nc2cccnc12 | 109%
Cc1cc(=O)n2nc(-c3cn(C)c4ccc(Cl)cc34)sc2n1 | 92.5%
CC(=O)c1cc(C(=O)N2c3ccccc3Sc3ccccc32)n2ccc3ccccc3c12 | 9.89% (active)
O=S(=O)(NCCCNc1nccc(-c2[nH]c(-c3ccccc3)nc2-c2ccc(Cl)c(O)c2)n1)c1cccc2ccccc12 | 9.79% (active)
O=C(NCCCNc1cc(-c2cn(-c3ccccc3)nc2-c2cccc(O)c2)ccn1)Nc1ccc(F)cc1 | 1.09% (active)
COc1ccc(/C=C/C(=O)c2nnn(-c3ccc(C(=O)O)cc3)c2C)cc1OC | 83.2%
C#C[C@]1(O)CC[C@H]2[C@@H]3CC=C4c5sc(-c6ccc7c(c6)OCO7)nc5CC[C@]4(C)[C@H]3CC[C@@]21C | 46.8%
